Results published in PubChem BioAssay.
Values without a mark were called inactive.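 The calls were made as follows: active = compounds whose cell count with miR-34 switched on is under 0.7 times the count with it off; inactive = the rest.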

experiment: sensitizers of A549 cells to miR-34 induction, primary screen, imaging, A549 dox-inducible miR-34, nuclei and caspase counts (AID 1347080); settings: A549 miR-34 inducible, Hoechst nuclei count, 48 h; hits give low values; cell number ratio, induced over uninduced; also: test concentration not given here

Question: Which fold change does the source give for `CCOC(=O)c1c(C)nn(-c2ccc(OC)cc2)c1C` here?
Answer: The fold change was 0.895.

Question: For `O=c1c(-c2ccc(O)cc2)coc2cc(OC3OC(CO)C(O)C(O)C3O)ccc12` (configuration not stated), which fold change is on record?
Answer: The fold change was 1.06.

Question: For `O=C(O)Cc1c[nH]c2ccccc12`, which fold change is on record?
Answer: Its fold change is 0.913.

Question: For `O=C(O)c1cnc(-c2ccccc2)[nH]1`, which fold change is on record?
Answer: Its fold change is 0.939.

Question: With `O=C(Nc1c[nH]c2ccccc12)c1cc(-c2ccc(F)cc2)n[nH]1` as the molecule, how does the fold change read?
Answer: The fold change was 0.84.

Question: With `Cc1ccc2c(C(=O)N(C)C(C)C)cc(-c3cnc(C(C)C)nc3)nc2c1` as the molecule, how does the fold change read?
Answer: The fold change was 0.942.

Question: For `COc1cc(F)c(-c2nc3c(cnn3Cc3cccs3)[nH]2)c(F)c1`, which fold change is on record?
Answer: Its fold change is 0.818.

Question: For `Cc1ccc(Sc2cccc3nc(N)nc(N)c23)cc1`, which fold change is on record?
Answer: Its fold change is 1.07.

Question: Which fold change does the source give for `CCn1c2ccccc2c2cc(CNC)ccc21` here?
Answer: The fold change was 0.848.

Question: With `CN(C)C(=O)CN(C)C(=O)c1cccc(Nc2ncnc3c2cnn3C)c1` as the molecule, how does the fold change read?
Answer: The fold change was 0.866.

Question: With `Cn1c(=O)c2c(nc(N3CCNCC3)n2Cc2ccccc2)n(C)c1=O` as the molecule, how does the fold change read?
Answer: The fold change was 0.839.

Question: For `O=c1cc(-c2ccccc2)oc2ccccc12`, which fold change is on record?
Answer: Its fold change is 0.858.

Question: Which fold change does the source give for `O=c1[nH]c(=O)c2[nH]cnc2[nH]1` here?
Answer: The fold change was 0.891.

Question: With `Cc1ccc(-n2cc(-c3nc4c(cnn4Cc4cccnc4)[nH]3)cn2)cc1` as the molecule, how does the fold change read?
Answer: Its fold change is 0.858.

Question: For `CN(C)c1ccc(N=Nc2ccccc2C(=O)O)cc1`, which fold change is on record?
Answer: Its fold change is 0.742.

Question: With `CCCn1ncc(-c2ccnc(NCc3cc(CC)no3)n2)c1C` as the molecule, how does the fold change read?
Answer: The fold change was 0.843.

Question: With `CCc1nc(NC(=O)NC(c2ccccc2)c2ccccc2)nn1C` as the molecule, how does the fold change read?
Answer: Its fold change is 0.893.
